Data taken from the supplement of paper PMC11417369.
Over roughly 25,000 sequences, “ln(normalized median fluorescence intensity)” has its median near 6.7; the highest 2% begin near 10. The sample as a whole holds a higher share of the highest values than the screen did.

What follows are sequences tested on PfHDP1 homeodomain (GST-tagged) (assay: gcPBM binding intensity (ln(normalized median fluorescence intensity)); higher = stronger DNA binding).
In short: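 GST-fused DNA-binding domains of P. falciparum, expressed in E. coli, were applied at about 25 μg on average for 1 h to an Agilent 4 × 180k array of primer-extended double-stranded 36-bp intergenic genomic probes and negative controls. Binding intensity is the highest Masliner-normalised natural-log median intensity across replicate spots of either probe orientation, measured with Alexa488 anti-GST antibody and a 488 nm scan.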

Sequence	gcPBM binding intensity (ln)
TTTTTTTTTTTTTTTGCACACACATTGAATTATTAT [CACACA_site198]	9.13
GTAAATATGTTTATTAGTACACATATGAAAATAAAT [XGTACX_site5820]	6.42
TTTAATTTGATAGACACATGCACACGTGCAATACTT [TGCATGCA_site777]	10.9
TTTTTATATTTTACATGTACATAAATATATTATATA [XGTACX_site958]	6.46
ACTATCATTTTTTTAACACACAAAAAAAATAAAATA [CACACA_site3519]	6.44
TATATATATTTTTGTGTGCACTATAATATGAAAATA	10.3
ATATATATAAATATATGTACATAAATATATTTGTAA [XGTACX_site6715]	6.71
TGTATATATAAACATGCACACGTGGTTGTATATATA [CACACA_site9078]	8.31
TTATTATAAATGTTTTGTACGTACATCCGAAAATAA [XGTACX_site2175]	6.57
AAATATTACATTTGTTAAATAATATGTTATACATAA [XGTACX_negctrl_site484]	5.89
TAATATGAATATATATGTACATACAATTTGTTATAT [XGTACX_site5815]	6.55
CACACGCACAGACACACACACACACGGATATAAATA [CACACA_site6301]	7.76
AAAAAATATAGATGCACACACAAAAAAACAAATTAA [CACACA_site6718]	8.71
CTATTTTATATGTGCACACATATACACCCACAAATA [CACACA_site1131]	10.1
ATATATTTTATACATACACACATATATATATTTTTT [CACACA_site3940]	6.83
TAAAAATTGCACAGAAGTACAGTATAAATATATATA [XGTACX_site3421]	10.2
TGTATTATATATACACAAATATTTATGTGTGTGTTT [XGTACX_negctrl_site475]	6.71
TATAAAAAAAAAAAAAGTACTAACTTAAAACAATTT [XGTACX_site7969]	5.92
TTGTTTTTCTTTGAATGTACTTAATGATTTCCAATT [XGTACX_site2499]	6.44
ATATTTTTATGATGTATCCAAGAAATGGAACTATAT [CACACA_negctrl_site1268]	6.23

Sequence	gcPBM binding intensity (ln)
GTGTGCAAAAATTGTTGTACATTATATATAAAAAAA [XGTACX_site3246]	10.6
TTTCACATATATATGGTGCATATTTTATGTGTAAAT [GTGCAC_site9937]	9.91
GCTTTTGTCATGTGCACACACGTATATATTATATAT [CACACA_site6146]	11.5
GTATGGCGTATCATATGTACTAAAAAAAAATAAAAA [XGTACX_site5101]	6.49
TACCCATGCATTTTTGCACACACATATATATATAAA [CACACA_site1429]	10.7
AGTAATAGTTTGTGCACACTCAAGTATATCATAGAT [CACACA_site6082]	11.1
CTTATTTTGTTATAAGTGCATTTTTTAAAATTTCTT	8.33
TTGTGCTTGATATCACGGACAAGCTCATATTATATA [XGTACX_site4553]	6.03
AAATAAATCTTATGCACACAAATAATTAATGAAACA [CACACA_site5011]	10.6
AAATTATTAAGTGATATAATATTCTATAGATGGGGA [CACACA_negctrl_site168]	6.76
TCTTAAAATATATAGGTGCAAAAAAAAAAAAAAAAA	8.62
GTACTTGTATTATGCACACATATAATTAAACATATA [CACACA_site3312]	10.1
TTTTTCTTCTGCATTATGCACACTATAATTCGTTAA [CACACA_site2837]	10.2
TTTTCATTTTTCTTTACACACATATATATATATATA [CACACA_site2236]	9.23
ACTATATTTCATAACAGTACATATTCCTGAAACATC [XGTACX_site4924]	6.43
ACAGAATACATATACACACATACAAAAAAGTGCATA [CACACA_site987]	7.81
ACAAAACTTTTAAGAACACACAAAAATGTACTATCG [CACACA_site7245]	6.17
TGTAGTCTGGAGAAAAGTACATAGTATCTGATAACC [XGTACX_site2018]	6.4
AATATACAAAATAAATAAAATATATATATATATATA [CACACA_negctrl_site216]	9.24
AATTATATAAGCCACGCATGTGTGCATAAAAATACA [TGCATGCA_site114]	10.9

Sequence	gcPBM binding intensity (ln)
TTTTTTTTTATGTGCACACAAAAGATGCTTATATTT [CACACA_site2348]	11.2
TATTATTTACCTTGCTAGTTCGTTCCAAATTTTATG [XGTACX_negctrl_site197]	7.19
TAATTCACATTTTATACACACATTCGAACCTTTTTT [CACACA_site3341]	6.88
TTATGAAAATATTTTTTTCGTTTGATGTATATGTTT [CACACA_negctrl_site1556]	6.22
ATATAACGAATAATTACACACTATAAAAAAAGATCT [CACACA_site2862]	6.63
ACGGACAATACGGAAACACACAAGTTATTTTATCAT [CACACA_site7310]	6.21
CACCCGCACGTATTTGCACACATTGCCACGTAATTA [CACACA_site5786]	10.7
ATTGTATATGTATATGCACACAATATATGTACTTAT [CACACA_site2611]	9.66
ATATTTATAAATTGCACACAAATAATAACATTATAT [CACACA_site5322]	10.6
TAATTATTACACGGTATTATATATAATATGTTAAAA [GTGCAC_negctrl_site134]	6.6
GTAGACATTATAATGGTGCAAAAAAATTAACAAAAA [GTGCAC_site9891]	10.6
GGATGCACACAAAAGGGTACATAAGAAAAAAACAGG [XGTACX_site8570]	9.42
TTTTTTTAATAGTGTGCACACAATATACAGAAAAAA [CACACA_site8399]	11
TCGTACTTGTATTATGCACACATATAATTAAACATA [CACACA_site9089]	10.5
TTCCAAAAAATTATTACACACATATGAGCACATATA [CACACA_site4543]	9.16
AACATAAATTACTTTTTACACACTAATATAAAATAC [CACACA_site8297]	6.54
TCCAAAATATCCTTCACACACGAACAGTTTCATTTA [CACACA_site5511]	6.49
TTTCAATGTGACACGTGTCCGTAAAATTACATAATT [XGTACX_site7073]	6.61
